This is an account of results in PubChem BioAssay (NCATS).

Assay [1] deals with Cellular tumor antigen p53 (Homo sapiens) (UniProt P04637). Put plainly: Primary qHTS for small molecule compounds that upregulate eGFP-tagged delta133p53alpha (in N-terminal) cells. (AID 2060322).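 Also: series mostly up to about 56 µM; 0% = DMSO vehicle and 100% = reference activator; nearly all actives have a fitted effect of over 75% in size.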 Particulars: NCI-H358 eGFP-delta133p53alpha fluorescence, 24 h; activation: hits give high values. In short, it runs like this:
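NCI-H358 cells pre-induced 24 h with 10 ng/ml doxycycline to express N-terminal eGFP-delta133p53alpha, then dosed 24 h at 37C without doxycycline; fixed, Hoechst-stained, GFP intensity by laser scanning cytometry, normalized to DMSO (0%) and 57.5 uM 5-azacytidine (100%).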
On the technique in general: Quantitative high-throughput screening tests each substance at several concentrations.

A short description of assay [2]: BET inhibitor-based combinations targeting novel dependencies in MECOM-rearranged (r) AML: SET-2 cell line (AID 2202231). Also: nearly all actives have a fitted effect of over 35% in size. Also: potency is read from the fitted curve at half-maximal effect.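 As to viability: plate controls were DMSO treated cells for no effect and wells without cells for full effect.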 As to conditions: SET-2 AML cells viability, CellTiter-Glo luminescence, 48 h; viability: hits give low values, concentration not given here. In short, it runs like this:
(§1)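 Luminescent ATP readout (CellTiter-Glo) after 48 hr drug exposure gives viability. Curves span 11 concentrations and are normalized to DMSO and empty wells. Activity is reported as area under the curve and its Z-transform within each cell line.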
Background: ATP-based viability assays read luminescence as a measure of living cells.

Assay [3] can be described thus: BET inhibitor-based combinations targeting novel dependencies in MECOM-rearranged (r) AML: OCI-AML3 cell line (AID 2202232). Also: nearly all actives have a fitted effect of over 35% in size. Also: potency is read from the fitted curve at half-maximal effect. As to conditions: Potency: OCI-AML3 viability. In short, it runs like this: as §1
Assay [4] can be described thus: BET inhibitor-based combinations targeting novel dependencies in MECOM-rearranged (r) AML: HNT-34 cell line (AID 2202234). Also: nearly all actives have a fitted effect of over 35% in size. Also: potency is read from the fitted curve at half-maximal effect. A digest of the protocol:
(§2)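 Luminescent ATP readout (CellTiter-Glo, 15 min at room temperature) after 48 hr drug exposure gave viability. Dose-response curves, normalized to DMSO and empty-well controls, were summarized as area under the curve and its mean-centred Z-score.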

Assay [5] is described as follows: BET inhibitor-based combinations targeting novel dependencies in MECOM-rearranged (r) AML: UCSD-AML1 cell line (AID 2202235). Also: nearly all actives have a fitted effect of over 40% in size. Also: potency is read from the fitted curve at half-maximal effect. A digest of the protocol: as §2
Assay [6] can be described thus: BET inhibitor-based combinations targeting novel dependencies in MECOM-rearranged (r) AML: AML-191 cell line (AID 2202236; also: nearly all actives have a fitted effect of over 35% in size; also: potency is read from the fitted curve at half-maximal effect). A digest of the protocol: as §1
Assay [7] can be described thus: BET inhibitor-based combinations targeting novel dependencies in MECOM-rearranged (r) AML: AML-194 cell line (AID 2202237; also: nearly all actives have a fitted effect of over 40% in size; also: potency is read from the fitted curve at half-maximal effect). In short, it runs like this:
as §1

Assay [8] is described as follows: BET inhibitor-based combinations targeting novel dependencies in MECOM-rearranged (r) AML: MV-4-11 cell line (AID 2202233). Also: nearly all actives have a fitted effect of over 45% in size. Also: potency is read from the fitted curve at half-maximal effect. In short, it runs like this: as §2

Values joined by “and” are separate entries in the source; they are usually repeats but may differ in a detail not shown here. Equal entries are not always repeated. Inconclusive results are not listed. A number with no mark means an inactive call. Active and inactive are the calls of the source. Calls follow the shape of the dose curve; as a rule, active = well fitted curve in the direction sought with a large enough effect; inconclusive = small, poorly fitted or top-dose-only effect, or another doubt; inactive = no such curve, though single readings can be large; an effect the other way counts as inactive or inconclusive.

Chain of Cellular tumor antigen p53 (Homo sapiens) (P04637 whole entry, looked up): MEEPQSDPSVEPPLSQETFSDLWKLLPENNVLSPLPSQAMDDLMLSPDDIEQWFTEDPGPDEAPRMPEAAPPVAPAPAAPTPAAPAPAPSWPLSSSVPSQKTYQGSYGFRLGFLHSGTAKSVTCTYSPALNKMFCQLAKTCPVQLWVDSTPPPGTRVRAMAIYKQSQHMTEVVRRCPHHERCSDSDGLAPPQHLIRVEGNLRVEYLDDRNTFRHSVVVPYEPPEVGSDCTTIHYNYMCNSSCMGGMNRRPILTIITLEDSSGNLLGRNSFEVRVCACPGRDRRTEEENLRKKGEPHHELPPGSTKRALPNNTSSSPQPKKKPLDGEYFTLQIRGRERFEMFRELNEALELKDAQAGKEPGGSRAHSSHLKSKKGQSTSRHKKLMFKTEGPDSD

Broadly, the viability is a read-out of living cells in per cent, often relative to untreated cells. `CC1(C)CCC(C)(C)c2cc(NC(=O)c3ccc(C(=O)O)cc3)ccc21`: the activation in assay [1] is -13% and 3.42%. Moreover, the viability in assay [2] was 80.9%. Also, the Potency result in assay [3], in assay [5] and in assay [7] was “inactive” throughout. The figures for the Potency in assay [4] and in assay [6] were 1.66 µM (active) and 0.0021 µM (active), respectively.

Consider `CC(S)C(=O)NCC(=O)O` (stereo not given), for which the activation in assay [1] was 9.72%. Besides, the viability in assay [2] is 114%. For the same molecule, in assay [3], the Potency is 8.33 µM (active). Besides, the Potency result in assay [4] and in assay [5] was “inactive” each time.

Regarding `Cn1cnc(=N)c2[nH]cnc21`, in assay [1], the activation was 10.7%. For the same molecule, in assay [2], the viability was 111%. In addition, the Potency result in assay [3], in assay [4], in assay [5], in assay [6] and in assay [7] was “inactive” each time.

In the case of `O=C1NC(O)CCN1[C@@H]1O[C@H](CO)[C@H](O)[C@H]1O` (stereo not given in full), the activation in assay [1] is -10.6%. For the same molecule, the viability in assay [2] was 115%. The Potency result in assay [3], in assay [4], in assay [6] and in assay [7] was “inactive” throughout.

Take `CS(=O)(=O)OCCCCOS(C)(=O)=O`: in assay [1], the activation is -9.57%. Moreover, in assay [2], the viability is 114%. Further, the Potency entry in assay [3], in assay [4] and in assay [6] was “inactive” in each case.

Regarding `CC(C)(C)COc1ccc(-n2cc(C(=O)O)cn2)cc1C#N`, the activation in assay [1] is -16.6%. Moreover, in assay [2], the viability is 95.2%. Also, in assay [3], the Potency was 10.5 µM (active). Further, the Potency entry in assay [4] and in assay [7] was “inactive” throughout.

Turning to `O=C1C[C@@H](c2ccc(O)cc2)Oc2cc(O)cc(O)c21`, the activation in assay [1] is -17.7%. Further, in assay [2], the viability is 109%. Further, the Potency result in assay [3], in assay [4], in assay [6] and in assay [7] was “inactive” throughout.

Turning to `CCOC(=O)[C@H](CCc1ccccc1)N[C@@H](C)C(=O)N1[C@H](C(=O)O)C[C@@H]2CCC[C@@H]21`, the activation in assay [1] was 5.08%. The viability in assay [2] was 108%. Moreover, the Potency entry in assay [3], in assay [4], in assay [5], in assay [6] and in assay [7] was “inactive” throughout.

Regarding `COc1ccc(CC2=NN3C([C@@H](CCc4ccccc4)[C@@H](C)O)=NC(C)C3C(=O)N2)cc1OC` (stereo not given in full), in assay [1], the activation is -13.9%. The viability in assay [2] is 101%. Further, the results for the Potency in assay [3], in assay [4] and in assay [6] were 7.42 µM (active), 18.6 µM (active) and 16.6 µM (active), respectively. The Potency entry in assay [5] and in assay [7] was “inactive” throughout.

`S=c1nc[nH]c2nc[nH]c12`: the activation in assay [1] is -18.4% and 17.9%. Besides, the Potency in assay [2] is 2.63 µM (active); in assay [3], 1.86 µM (active); in assay [4], 16.6 µM (active); in assay [5] it was 3.72 µM (active); in assay [7] it was 590 nM (active).

Turning to `NC(=O)c1cccnc1`, the activation in assay [1] was -14.2% and 9.71%. Besides, the viability in assay [2] is 106%. The Potency result in assay [3], in assay [4], in assay [5], in assay [6] and in assay [7] was “inactive” in each case.

In the case of `CC(NCCc1ccc(O)cc1)C(O)c1ccc(O)cc1` (stereo not given), in assay [1], the activation was -5.46%. In addition, in assay [2], the viability was 112%. In addition, the Potency entry in assay [3], in assay [4], in assay [5], in assay [6] and in assay [7] was “inactive” each time.

As to `O=C1c2cccc(O)c2C(=O)c2c(O)cc(CO)cc21`, the activation in assay [1] was -5.26%. For the same molecule, the viability in assay [2] was 116%. Also, the Potency result in assay [3], in assay [4], in assay [5], in assay [6] and in assay [7] was “inactive” each time.

With `CC(N[C@H]1CCCC[C@H]1NC(=O)c1ccc(Cl)cc1)c1cccc2ccccc12` (stereo not given in full), in assay [1], the activation is 3.01%. The Potency in assay [2] was 26.3 µM (active); in assay [3], 16.6 µM (active); in assay [8], 13.2 µM (active); in assay [6], 11.8 µM (active); in assay [7], 8330 nM (active).

Consider `CCC(C)(C)c1ccc(CC(C)CN2C[C@@H](C)O[C@@H](C)C2)cc1` (stereo not given in full), for which, in assay [1], the activation was -16.4%. Further, in assay [2], the viability was 82.6%. In addition, the Potency entry in assay [3], in assay [4], in assay [5] and in assay [7] was “inactive” each time.

On to `CC(C)c1ccc2oc3nc(N)c(C(=O)O)cc3c(=O)c2c1`, for which the activation in assay [1] is 16.6% and 7.34%. The viability in assay [2] was 106%. The Potency in assay [3] and in assay [4] was 14.8 µM (active) in each case.

As for `C#C[C@]1(O)CC[C@H]2[C@@H]3CCC4=CC(=O)CC[C@@H]4[C@H]3CC[C@@]21CC`, in assay [1], the activation was -5.86%. Further, the viability in assay [2] was 103%. The Potency result in assay [3], in assay [4] and in assay [7] was “inactive” in each case.

In the case of `COc1cccc2c1C(=O)c1c(O)c3c(c(O)c1C2=O)C[C@@](O)(C(=O)CO)C[C@@H]3O[C@H]1C[C@H](N)[C@H](OC2CCCCO2)[C@H](C)O1` (stereo not given in full), the activation in assay [1] is 3.12%. Further, the Potency is 1.32 µM (active) and 833 nM (active) in assay [2]; 0.186 µM (active) in assay [3]; 332 nM (active) and 235 nM (active) in assay [4]; 209 nM (active) and 263 nM (active) in assay [5]; 118 nM (active) and 372 nM (active) in assay [6]; 332 nM (active) and 296 nM (active) in assay [7].

For the molecule `OCCN1C[C@H](O)[C@@H](O)[C@H](O)[C@H]1CO`, in assay [1], the activation is -10.9%. Also, in assay [2], the viability was 115%. The Potency result in assay [3], in assay [4], in assay [5], in assay [6] and in assay [7] was “inactive” in each case.

As to `CCCCCCCCCCCCc1ccc(S(=O)(=O)Nc2nncs2)cc1`, the activation in assay [1] is -6.63%. In addition, the viability in assay [2] is 118%. Moreover, the Potency entry in assay [3], in assay [4], in assay [5], in assay [6] and in assay [7] was “inactive” throughout.

With `N[C@@H](CC(=O)N1CCn2c(nnc2C(F)(F)F)C1)Cc1cc(F)c(F)cc1F`, in assay [1], the activation was -12.2%. In assay [2], the viability is 112%. Moreover, the Potency entry in assay [8], in assay [4], in assay [5], in assay [6] and in assay [7] was “inactive” in each case.

As to `Cn1cc(-c2ccc3nnc(Sc4ccc5ncccc5c4)n3n2)cn1`, the activation in assay [1] is -0.663%. The viability in assay [2] was 107%. Further, the Potency result in assay [3], in assay [5], in assay [6] and in assay [7] was “inactive” in each case.

With `Oc1ccc(OCc2ccccc2)cc1`, in assay [1], the activation is -16.4% and -11.2%. In addition, the viability in assay [2] is 81.8%. Further, the Potency in assay [8] was 9.34 µM (active).
